9 compounds from PubChem BioAssay can be followed below.

Molecules are shown by their SMILES. Activity calls are given as the source filed them.

Experiment [1] deals with PRMT1 (protein arginine N-methyltransferase 1). The experiment is described as follows: PRMT1 binders on small-molecule microarrays, primary screen, biochemical, small-molecule microarray, 635 nm fluorescence (AID 1088).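 Also: binding of Prmt1 protein to compounds spotted on small-molecule microarray slides.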 To be noted: small-molecule microarray binding, higher = more signal.
Experiment [2] is described as follows: yeast growth modulation, basal conditions, primary screen, YJM789 clinical isolate, OD600, 24 h (AID 1089).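 Also: growth of clinical yeast isolate S. cerevisiae YJM 789 seeded 1000 cells per well; test concentration not given here.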 To be noted: S. cerevisiae YJM789 growth, higher = more signal, called active from +8 up or from −8 down.
The nature of experiment [3]: fission yeast growth modulation, primary screen, strain 972, OD600, 24 h, no modulator (AID 1090).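 Also: basal condition with compound alone and no growth modifier present; test concentration not given here.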 Conditions: S. pombe 972 growth, higher = more signal, called active from +8 up or from −8 down.
The nature of experiment [4]: S. cerevisiae growth modulation with rapamycin, primary screen, strain BY4716, OD600, 96 h (AID 1091). Also: test concentration not given here. Conditions: higher = more signal, called active from +8 up or from −8 down.
Experiment [5] deals with Torsin-1A-interacting protein 2 (Homo sapiens) (UniProt Q8NFQ8). The experiment is described as follows: LULL1 binders on small-molecule microarray, primary screen, cell lysate, human LULL1 lysate, 635/667 nm fluorescence (AID 1092).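 Also: probe is lysate of COS7 cells overexpressing human LULL1; score merges per-feature 667 nm fluorescence with signal-to-noise.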 To be noted: hLULL1 lysate binding, 635 nm fluorescence, higher = more signal.
A short description of experiment [6]: E. coli growth modulation, two-sided OD650, primary screen, E. coli filamentation project, strain DRC41, 24 h (AID 1093).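 Also: MC1000 strain lacking acrAB efflux and sulA so SOS filamentation is blocked; test concentration not given here.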 Conditions: OD650, 24 h, higher = more signal, called active from +8 up or from −8 down.
Experiment [7] is described as follows: small-molecule microarray binders of probe aLefty2, primary screen, biochemical, biotinylated probe, 635/667 nm fluorescence (AID 1094).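 Also: score merges spot fluorescence near 667 nm with spot signal-to-noise ratio.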 To be noted: higher = more signal.
Experiment [8] deals with Noggin (protein binding on small-molecule microarray). Kind of experiment: Noggin binders on small-molecule microarray, primary screen, biochemical, 635/667 nm fluorescence (AID 1095).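 Also: score merges 667 nm feature fluorescence with signal to noise over triplicate slides.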 Conditions: 635 nm fluorescence, higher = more signal.
Experiment [9] has as its target Neurogenic locus notch homolog protein 3 (Homo sapiens) (UniProt Q9UM47). The experiment is described as follows: NOTCH3 binders on small-molecule microarray, primary screen, biochemical, 635/667 nm fluorescence (AID 1096). Conditions: NOTCH3 binding, 635 nm fluorescence, higher = more signal.
The nature of experiment [10]: small-molecule microarray binders of probe aEGFR, primary screen, biochemical, biotinylated probe, 635/667 nm fluorescence (AID 1097).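 Also: probe is a biotinylated anti-EGFR antibody binding compounds printed on slides; score combines fluorescence near 667 nm and signal to noise of each spot.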 To be noted: higher = more signal.
Experiment [11] has as its system Plasmodium falciparum Sir2 (PF13_0152, Sir2A). The experiment is described as follows: pfSir2 binders on small-molecule microarrays, primary screen, biochemical, small-molecule microarray, 635 nm fluorescence (AID 1098).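 Also: score merges spot fluorescence intensity with its signal-to-noise ratio.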 To be noted: small-molecule microarray binding, fluorescence 635 nm; higher = more signal.
A short description of experiment [12]: small-molecule microarray binders of probe aDKK1, primary screen, biochemical, biotinylated probe, 635/667 nm fluorescence (AID 1099).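 Also: score merges 667nm spot fluorescence with signal to noise across triplicate slides; reference of the scale not given here.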 To be noted: higher = more signal.
The nature of experiment [13]: small-molecule microarray binders of probe aCHRDL2, primary screen, biochemical, biotinylated probe, 635/667 nm fluorescence (AID 1100). Conditions: higher = more signal.
Experiment [14] is described as follows: splicing luciferase reporter signal modulators, primary screen, spliceosome inhibition project, cell-based, HEK293, splice +/- reporter (AID 1101).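 Also: HEK293 cells carrying a splicing-competent luciferase reporter gene; test concentration not given here.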 Conditions: luminescence, 24 h, higher = more signal, called active from +8 up or from −8 down.
The target in experiment [15] is Fibroblast growth factor 10 (Homo sapiens) (UniProt O15520). The experiment is described as follows: FGF10 binders on small-molecule microarrays, primary screen, biochemical, small-molecule microarray, 635 nm fluorescence (AID 1102). To be noted: FGF10 binding, fluorescence 635 nm, higher = more signal.
The subject of experiment [16] is glycogen synthase kinase-3 (GSK3A per assay name; protocol says GSK3B). The experiment is described as follows: GSK3 binders on small-molecule microarrays, primary screen, biochemical, small-molecule microarray, 635 nm fluorescence, GSK3A (AID 1103). Also: the record names both GSK3A and GSK3B. To be noted: small-molecule microarray binding, fluorescence 635 nm; higher = more signal.
The target in experiment [17] is Epidermal growth factor receptor (Homo sapiens) (UniProt P00533). Kind of experiment: EGFR binders on small-molecule microarrays, primary screen, biochemical, small-molecule microarray, 635 nm fluorescence (AID 1104).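 Also: score merges 667 nm emission intensity with spot signal to noise over triplicate slides.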 Conditions: EGFR binding, higher = more signal.
In experiment [18] the target is Follistatin-related protein 3 (Homo sapiens) (UniProt O95633). Kind of experiment: FSTL3 binders on small-molecule microarrays, primary screen, biochemical, small-molecule microarray, 635 nm fluorescence (AID 1105).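 Also: score merges emission near 667 nm and signal to noise per printed spot across three slides.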 To be noted: FSTL3 binding, higher = more signal.
The target of experiment [19] is Dickkopf-related protein 1 (Homo sapiens) (UniProt O94907). Kind of experiment: DKK1 binders on small-molecule microarrays, primary screen, biochemical, small-molecule microarray, 635 nm fluorescence scan (AID 1106).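 Also: score merges emission near 667 nm with signal to noise over three replicate slides.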 To be noted: DKK1 binding, higher = more signal.
For experiment [20], the system named is Inhibin beta A chain (activin A). Kind of experiment: INHBA (activin A) binders on microarrays, primary screen, biochemical, small-molecule microarray, 635 nm fluorescence scan (AID 1107).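 Also: mouse activin A protein probed at 4.33 µg/mL on printed slides; score merges bound-protein fluorescence near 667 nm with spot signal-to-noise.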 Conditions: small-molecule microarray binding, higher = more signal.

Sequence of Dickkopf-related protein 1 (Homo sapiens) (O94907 whole entry, looked up): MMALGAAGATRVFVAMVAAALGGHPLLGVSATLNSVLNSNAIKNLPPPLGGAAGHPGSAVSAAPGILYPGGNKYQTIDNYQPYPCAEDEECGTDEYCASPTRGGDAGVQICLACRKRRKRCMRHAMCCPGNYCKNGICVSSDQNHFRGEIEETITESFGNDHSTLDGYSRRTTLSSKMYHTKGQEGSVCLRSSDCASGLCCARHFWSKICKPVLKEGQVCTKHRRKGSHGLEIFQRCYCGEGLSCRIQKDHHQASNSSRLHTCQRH
Sequence of Epidermal growth factor receptor (Homo sapiens) (P00533 whole entry, looked up): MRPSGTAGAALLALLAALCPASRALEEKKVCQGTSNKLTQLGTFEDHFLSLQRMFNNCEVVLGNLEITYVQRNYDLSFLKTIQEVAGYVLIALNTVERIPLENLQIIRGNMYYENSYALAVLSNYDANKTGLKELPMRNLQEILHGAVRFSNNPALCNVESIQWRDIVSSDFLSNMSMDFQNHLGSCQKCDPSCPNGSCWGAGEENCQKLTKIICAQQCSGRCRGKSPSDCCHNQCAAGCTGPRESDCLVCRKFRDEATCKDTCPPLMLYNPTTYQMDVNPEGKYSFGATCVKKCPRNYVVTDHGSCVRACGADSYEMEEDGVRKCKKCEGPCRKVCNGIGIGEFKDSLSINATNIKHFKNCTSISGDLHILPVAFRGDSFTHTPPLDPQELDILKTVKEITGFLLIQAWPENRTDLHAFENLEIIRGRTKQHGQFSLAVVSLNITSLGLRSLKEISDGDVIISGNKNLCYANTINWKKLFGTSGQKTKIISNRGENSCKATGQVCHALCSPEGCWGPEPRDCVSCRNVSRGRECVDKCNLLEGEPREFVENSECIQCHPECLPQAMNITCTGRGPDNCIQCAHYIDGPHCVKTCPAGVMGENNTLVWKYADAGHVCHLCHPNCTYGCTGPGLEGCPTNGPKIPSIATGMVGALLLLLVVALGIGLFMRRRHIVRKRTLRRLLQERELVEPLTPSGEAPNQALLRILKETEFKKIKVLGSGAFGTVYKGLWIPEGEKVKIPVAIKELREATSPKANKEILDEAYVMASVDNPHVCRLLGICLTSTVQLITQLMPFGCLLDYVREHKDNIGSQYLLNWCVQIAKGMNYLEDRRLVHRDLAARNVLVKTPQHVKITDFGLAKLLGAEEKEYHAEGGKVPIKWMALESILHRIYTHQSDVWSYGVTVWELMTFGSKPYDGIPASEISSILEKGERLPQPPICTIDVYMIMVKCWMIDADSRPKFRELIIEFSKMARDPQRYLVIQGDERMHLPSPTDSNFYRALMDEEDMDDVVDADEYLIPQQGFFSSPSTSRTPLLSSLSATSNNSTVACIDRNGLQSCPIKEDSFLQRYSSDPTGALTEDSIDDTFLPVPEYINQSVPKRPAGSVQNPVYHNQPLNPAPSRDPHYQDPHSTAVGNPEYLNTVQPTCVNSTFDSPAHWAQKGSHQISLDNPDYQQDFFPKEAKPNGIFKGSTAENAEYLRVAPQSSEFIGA
Sequence of Neurogenic locus notch homolog protein 3 (Homo sapiens) (Q9UM47 whole entry, looked up): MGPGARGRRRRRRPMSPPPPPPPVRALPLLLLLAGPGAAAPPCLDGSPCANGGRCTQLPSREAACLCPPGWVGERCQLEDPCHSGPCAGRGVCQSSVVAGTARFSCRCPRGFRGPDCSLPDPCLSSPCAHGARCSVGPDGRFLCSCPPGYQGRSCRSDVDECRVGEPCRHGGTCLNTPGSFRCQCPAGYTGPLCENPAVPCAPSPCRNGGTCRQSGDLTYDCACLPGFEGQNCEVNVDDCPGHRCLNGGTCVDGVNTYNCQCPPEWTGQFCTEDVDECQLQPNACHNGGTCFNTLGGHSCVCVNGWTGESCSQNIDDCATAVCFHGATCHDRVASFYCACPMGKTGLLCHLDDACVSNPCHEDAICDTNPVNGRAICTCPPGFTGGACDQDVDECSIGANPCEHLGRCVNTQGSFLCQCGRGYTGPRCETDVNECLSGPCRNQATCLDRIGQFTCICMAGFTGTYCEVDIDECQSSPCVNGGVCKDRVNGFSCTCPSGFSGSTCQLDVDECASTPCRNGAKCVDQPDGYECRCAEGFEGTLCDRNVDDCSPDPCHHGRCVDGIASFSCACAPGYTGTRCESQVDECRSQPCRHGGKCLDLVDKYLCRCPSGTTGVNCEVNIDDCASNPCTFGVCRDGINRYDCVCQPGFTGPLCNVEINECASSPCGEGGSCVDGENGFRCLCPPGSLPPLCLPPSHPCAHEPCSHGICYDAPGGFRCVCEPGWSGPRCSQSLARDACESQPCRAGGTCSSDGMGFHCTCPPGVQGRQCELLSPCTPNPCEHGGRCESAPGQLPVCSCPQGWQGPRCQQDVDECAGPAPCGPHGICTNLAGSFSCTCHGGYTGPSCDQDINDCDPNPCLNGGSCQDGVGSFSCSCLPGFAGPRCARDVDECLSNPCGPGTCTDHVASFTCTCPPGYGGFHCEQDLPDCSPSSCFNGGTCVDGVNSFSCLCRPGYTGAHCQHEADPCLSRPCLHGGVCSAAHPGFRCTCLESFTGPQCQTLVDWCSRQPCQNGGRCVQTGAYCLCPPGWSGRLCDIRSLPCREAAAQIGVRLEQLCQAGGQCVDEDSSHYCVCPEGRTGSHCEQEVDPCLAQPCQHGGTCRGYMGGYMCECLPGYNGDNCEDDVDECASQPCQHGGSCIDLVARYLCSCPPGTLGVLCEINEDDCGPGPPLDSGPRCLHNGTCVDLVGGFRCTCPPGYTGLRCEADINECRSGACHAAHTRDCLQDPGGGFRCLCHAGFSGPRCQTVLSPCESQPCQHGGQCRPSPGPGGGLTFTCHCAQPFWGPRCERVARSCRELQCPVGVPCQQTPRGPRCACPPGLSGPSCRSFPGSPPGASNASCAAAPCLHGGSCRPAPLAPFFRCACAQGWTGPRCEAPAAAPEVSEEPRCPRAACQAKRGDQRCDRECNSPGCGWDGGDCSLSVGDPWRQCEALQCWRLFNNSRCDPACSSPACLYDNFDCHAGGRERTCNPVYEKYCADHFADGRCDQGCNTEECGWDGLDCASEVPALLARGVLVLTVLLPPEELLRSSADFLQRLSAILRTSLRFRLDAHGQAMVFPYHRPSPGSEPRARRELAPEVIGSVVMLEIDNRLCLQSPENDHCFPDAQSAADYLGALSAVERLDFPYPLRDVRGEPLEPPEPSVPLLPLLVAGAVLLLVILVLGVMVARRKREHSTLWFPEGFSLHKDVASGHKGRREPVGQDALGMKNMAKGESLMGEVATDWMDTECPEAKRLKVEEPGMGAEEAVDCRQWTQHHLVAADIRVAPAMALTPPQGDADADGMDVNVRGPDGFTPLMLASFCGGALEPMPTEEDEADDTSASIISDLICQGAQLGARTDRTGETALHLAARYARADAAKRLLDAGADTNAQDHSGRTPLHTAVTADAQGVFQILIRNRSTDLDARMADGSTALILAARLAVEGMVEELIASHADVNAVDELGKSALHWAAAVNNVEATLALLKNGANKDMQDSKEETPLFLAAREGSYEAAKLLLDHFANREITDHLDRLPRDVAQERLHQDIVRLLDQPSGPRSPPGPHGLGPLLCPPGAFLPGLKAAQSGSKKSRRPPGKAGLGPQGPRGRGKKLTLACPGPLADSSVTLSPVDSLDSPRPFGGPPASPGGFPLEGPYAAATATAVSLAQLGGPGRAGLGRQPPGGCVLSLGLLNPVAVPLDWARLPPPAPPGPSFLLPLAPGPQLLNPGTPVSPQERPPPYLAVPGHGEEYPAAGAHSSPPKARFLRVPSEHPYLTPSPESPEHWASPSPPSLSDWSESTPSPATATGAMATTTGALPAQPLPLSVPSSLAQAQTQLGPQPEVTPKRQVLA
Sequence of Follistatin-related protein 3 (Homo sapiens) (O95633 whole entry, looked up): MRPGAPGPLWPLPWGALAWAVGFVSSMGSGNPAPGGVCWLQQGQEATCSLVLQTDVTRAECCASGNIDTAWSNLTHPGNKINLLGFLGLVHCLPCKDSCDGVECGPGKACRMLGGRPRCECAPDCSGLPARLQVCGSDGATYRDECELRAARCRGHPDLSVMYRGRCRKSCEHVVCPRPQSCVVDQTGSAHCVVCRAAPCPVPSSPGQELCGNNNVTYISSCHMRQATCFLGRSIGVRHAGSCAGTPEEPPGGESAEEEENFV
Sequence of Fibroblast growth factor 10 (Homo sapiens) (O15520 whole entry, looked up): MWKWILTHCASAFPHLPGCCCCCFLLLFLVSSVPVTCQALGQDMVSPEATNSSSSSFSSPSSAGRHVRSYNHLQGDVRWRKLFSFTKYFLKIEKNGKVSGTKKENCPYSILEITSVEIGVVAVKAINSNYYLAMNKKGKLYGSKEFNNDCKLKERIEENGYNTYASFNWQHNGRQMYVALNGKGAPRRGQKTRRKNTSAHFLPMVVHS
Sequence of Torsin-1A-interacting protein 2 (Homo sapiens) (Q8NFQ8 whole entry, looked up): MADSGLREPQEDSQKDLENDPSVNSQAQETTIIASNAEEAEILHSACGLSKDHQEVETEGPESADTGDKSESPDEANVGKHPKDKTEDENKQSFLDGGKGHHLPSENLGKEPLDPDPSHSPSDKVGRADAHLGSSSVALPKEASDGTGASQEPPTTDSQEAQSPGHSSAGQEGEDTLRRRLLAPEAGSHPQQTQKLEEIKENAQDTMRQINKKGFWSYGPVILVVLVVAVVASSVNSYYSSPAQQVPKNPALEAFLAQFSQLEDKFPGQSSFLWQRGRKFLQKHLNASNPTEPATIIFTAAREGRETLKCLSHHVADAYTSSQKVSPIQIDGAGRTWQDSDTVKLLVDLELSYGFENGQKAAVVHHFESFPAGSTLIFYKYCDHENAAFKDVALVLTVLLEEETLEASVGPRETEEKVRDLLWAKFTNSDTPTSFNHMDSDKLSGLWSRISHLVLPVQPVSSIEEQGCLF

As to `COC(=O)[C@@]1(Cc2ccccc2)[C@H]2c3cc(C(=O)N4CCCC4)n(Cc4ccc(C(F)(F)F)nc4)c3C[C@H]2CN1C(=O)c1ccccc1`, the composite z-score was found to be 1.19 in experiment [1]; 3.64 in experiment [5]; 0.226 in experiment [7]; 0.073 in [8]; 1.03 in experiment [9]; 0.265 in [10]. Also, the composite z-score in experiment [11] was 1.28; in [12], 0.568; in [13], 1.02; in experiment [15], 0.881; in experiment [16], 1.32; in experiment [17], 0.0424. For the same compound, the composite z-score in experiment [18] was 1.1; in experiment [19] it was -0.269; in experiment [20], 0.634. Also, the z-score was -0.461 (inactive) in experiment [2]; 0.449 (inactive) in experiment [3]; 1.98 (inactive) in [4]; -0.35 (inactive) in experiment [6]; -0.434 (inactive) in experiment [14].

`C=CCC(OC(C)=O)[C@@H]1[C@@H](N(Cc2ccc(-c3cccc(C(F)(F)F)c3)o2)C(=O)Cc2ccc(F)cc2)c2cc(OCCCO)ccc2N1C(=O)c1ccc2ccccc2c1` (stereo not given in full): the composite z-score is -1.22 in experiment [1]; -0.305 in experiment [5]; -0.0485 in experiment [7]; 0.0055 in experiment [8]; -0.35 in [9]; 0.0804 in experiment [10]. The composite z-score in experiment [11] was 0.819; in experiment [12] it was -0.185; in experiment [13], 0.429; in experiment [15] it was -0.701; in experiment [16], -1.87; in experiment [17] it was -0.659. Moreover, the composite z-score in [18] is 0.199; in [19], -0.0392; in [20], 1.08. The z-score in experiment [2] is -0.428 (inactive); in [3], 0.498 (inactive); in [4] it was -1.2 (inactive); in [6], -0.381 (inactive); in experiment [14], -0.182 (inactive).

As for `C=CC[C@@]1(C(=O)N(C)C)N=C(c2ccc(OCCCO)cc2)O[C@@H]1c1ccccc1`, the composite z-score in [1] was 0.52; in experiment [5], 3.5; in [7], 0.363; in [8], -0.474; in [9] it was -0.0401; in experiment [10], 0.464. Moreover, the composite z-score was 1.72 in experiment [11]; 0.595 in [12]; 0.959 in experiment [13]; 1.4 in [15]; 1.01 in experiment [16]; -0.644 in [17]. Moreover, the composite z-score in experiment [18] was -0.583; in experiment [19], -0.217; in experiment [20] it was 1.17. The z-score in [2] was -0.69 (inactive); in experiment [3] it was -2.28 (inactive); in experiment [4], -2.31 (inactive); in experiment [6], -0.343 (inactive); in experiment [14], -0.69 (inactive).

Turning to `CC(=O)c1ccc(C(O)C2C=CC3C(=O)N(C)C(=O)C3N2NC(=O)OC(C)(C)C)cc1` (stereo not given), the composite z-score in [1] was 1.54; in experiment [5] it was 3.47; in experiment [7], 0.236; in [8], -0.465; in experiment [9] it was 1.11; in [10], 0.357. The composite z-score in experiment [11] was 1.44; in experiment [12] it was 0.86; in [13], 0.948; in experiment [15], 1.17; in experiment [16], 0.944; in experiment [17], -0.499. The composite z-score is 0.425 in [18], -0.698 in [19] and -0.149 in experiment [20]. In addition, the z-score in experiment [2] was 0.269 (inactive); in [3] it was 1.08 (inactive); in experiment [4], 1.59 (inactive); in experiment [6], -1.24 (inactive); in experiment [14] it was 1.66 (inactive).

Take `COCCOC(=O)N1C(=O)[C@@]2(c3cc(C#Cc4ccc(OC)cc4)ccc31)[C@H](C(=O)N1CCCCCCC1)[C@H]1C(=O)O[C@H](c3ccccc3)[C@H](c3ccccc3)N1[C@@H]2c1ccccc1OCCO`: the composite z-score in experiment [1] amounted to 1.44; in [5], 3.66; in experiment [7] it was 1.63; in experiment [8], 1.91; in experiment [9], 1.12; in [10], 1.02. Moreover, the composite z-score in experiment [11] was 1.55; in [12], 2.5; in experiment [13], 1.57; in experiment [15], 0.766; in experiment [16], 1.32; in experiment [17] it was 1.07. The values for the composite z-score in experiment [18], in [19] and in experiment [20] were 1.56, 1.61 and 1.66, respectively. Further, the z-score is 1.83 (inactive) in experiment [2]; 1.44 (inactive) in [3]; 3.98 (inactive) in experiment [4]; -0.291 (inactive) in [6]; 0.00537 (inactive) in experiment [14].

`COc1ccc(CCNC(=O)[C@@]2(Sc3ccc(C)cc3)CC(=O)N(C(C)C)[C@@H]2c2ccc(CO)cc2)cc1`: the composite z-score is 0.633 in experiment [1]; 2.09 in experiment [5]; 0.0507 in experiment [7]; -1.4 in [8]; -1.15 in experiment [9]; -0.249 in experiment [10]. The composite z-score was 1.41 in experiment [11]; 0.0055 in [12]; 0.983 in experiment [13]; -0.855 in [15]; -0.897 in experiment [16]; -2.03 in [17]. The composite z-score in experiment [18] was -1.45; in [19] it was -2; in experiment [20] it was -0.87. For the same compound, the z-score in experiment [2] is 0.956 (inactive); in experiment [3], 0.0503 (inactive); in experiment [4] it was 0.088 (inactive); in [6], -0.015 (inactive); in experiment [14], 0.239 (inactive).

With `Cc1ccc(F)cc1S(=O)(=O)N[C@@H]1CCN(Cc2ccc3[nH]ccc3c2)C1`, the composite z-score in [1] was 0.556; in [5] it was 2.31; in [7], -0.177; in experiment [8] it was 0.418; in experiment [9] it was 0.933; in experiment [10], -0.0512. For the same compound, the composite z-score in experiment [11] was 0.114; in [12], -0.177; in [13], -0.124; in experiment [15], 0.482; in experiment [16], 0.139; in experiment [17], 0.651. The composite z-score in [18] was found to be 1.08; in experiment [19], 0.574; in experiment [20], 0.689. Further, the z-score in [2] is -0.765 (inactive); in [3], -2.97 (inactive); in [4], -0.873 (inactive); in experiment [6], -1.76 (inactive); in experiment [14], 0.309 (inactive).

Take `COc1ccc(NN2C(C(O)c3ccc(OC)cc3)C=CC3C(=O)N(C4CCCCC4)C(=O)C32)cc1` (stereo not given): the composite z-score was found to be 1.43 in experiment [1]; 2.12 in experiment [5]; 0.103 in experiment [7]; 0.157 in experiment [8]; 1.08 in experiment [9]; 0.21 in experiment [10]. In addition, the composite z-score is 0.797 in [11]; 0.702 in experiment [12]; 0.501 in experiment [13]; 0.608 in [15]; 1.14 in experiment [16]; 0.556 in experiment [17]. Besides, the composite z-score in experiment [18] is 1.04; in experiment [19], -0.101; in experiment [20], 1.2. In addition, the z-score in experiment [2] is -0.0924 (inactive); in [3], 1.01 (inactive); in experiment [4], 0.365 (inactive); in [6], 0.0447 (inactive); in experiment [14] it was -0.316 (inactive).

As to `O=C1O[C@@H](c2ccccc2)[C@@H](c2ccccc2)N2[C@@H](c3ccc(OCCO)cc3)[C@]3(C(=O)Nc4ccc(C#CCCO)cc43)[C@@H](C(=O)Nc3nc4ccccc4s3)[C@H]12`, the composite z-score was 1.5 in experiment [1]; 3.06 in experiment [5]; -0.0826 in experiment [7]; 0.677 in [8]; 1.06 in experiment [9]; -0.0531 in experiment [10]. The composite z-score stood at 1.08 in [11]; 0.49 in experiment [12]; 0.683 in [13]; 0.975 in experiment [15]; 1.29 in experiment [16]; 0.367 in experiment [17]. The composite z-score amounted to 1.08 in [18], 0.0321 in [19] and 0.655 in experiment [20]. The z-score is 1.32 (inactive) in [2]; 0.415 (inactive) in experiment [3]; 1.72 (inactive) in experiment [4]; 2.55 (inactive) in experiment [6]; -0.288 (inactive) in [14].
